CYP2C19 inhib – human CYP2C19 inhibition. P33261. CYP2C19 Supersomes, luciferin-H EGE luminescence, 30 min. inhibition, % at 5 µM. 21% of 96,000 active. AID 778;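 active = CYP2C19 inhibition above a set limit at 5 µM in the primary screen, cut at about 50% in these data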;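 also: plate controls were negative control wells for no effect and 2.5 mM tranylcypromine positive control for full effect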
Target sequence (P33261 whole entry, looked up): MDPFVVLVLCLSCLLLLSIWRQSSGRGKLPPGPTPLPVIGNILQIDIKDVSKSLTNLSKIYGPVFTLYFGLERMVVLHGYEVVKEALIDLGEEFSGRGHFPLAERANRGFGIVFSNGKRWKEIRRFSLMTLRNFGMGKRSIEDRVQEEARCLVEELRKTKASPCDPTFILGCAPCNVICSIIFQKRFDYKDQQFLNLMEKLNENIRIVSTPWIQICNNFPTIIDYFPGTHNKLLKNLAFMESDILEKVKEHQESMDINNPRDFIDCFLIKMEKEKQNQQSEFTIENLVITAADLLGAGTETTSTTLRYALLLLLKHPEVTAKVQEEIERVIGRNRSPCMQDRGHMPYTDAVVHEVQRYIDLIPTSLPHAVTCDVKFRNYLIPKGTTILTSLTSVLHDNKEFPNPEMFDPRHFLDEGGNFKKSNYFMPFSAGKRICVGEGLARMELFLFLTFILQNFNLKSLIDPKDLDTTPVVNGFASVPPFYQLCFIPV
CYP2C9 act – CYP2C9 (human) activation | P11712 | recombinant CYP2C9, luciferin-H conversion, luminescence; hits give high values; factor 1 = untreated enzyme, 0 = blocked | activation factor at 5 µM | 1.4% of 96,000 active;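 active = activation factor of 2 or more for CYP2C9 at a 5 µM dose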;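 also: 0 = sulfaphenazole-blocked wells and 1 = vehicle-only wells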
PostGolgi ctrl – yeast control strain growth, post-Golgi counter-screen; 5% of 98,000 active; efflux-deficient yeast background strain, growth absorbance A615, 16 h; inhibition, % at 10 µM; AID 738
CYP2C9 inh – blocks human cytochrome P450 2C9; P11712; CYP2C9 Supersomes, luciferin-H conversion, luminescence; inhibition, % at 5 µM; 20% of 96,000 active; AID 777;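 active = blocking of liver enzyme CYP2C9 beyond about 50% at 5 µM, limit read from the data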
PostGolgi yeast – growth inhibition of a yeast mutant, post-Golgi transport screen; inhibition, % at 10 µM; 0.9% of 98,000 active; AID 739; post-Golgi transport phenotypic cell assay;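 also: yeast cells grown in 1536-well plates; yeast grown about 18 h at 30C before absorbance read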
CYP2C19 activ – cytochrome P450 2C19 (human) activation; P33261; recombinant CYP2C19, luciferin-H EGE luminescence; hits give high values; 0 = fully inhibited enzyme, 1 = untreated enzyme; activation factor at 5 µM; 96,000 tested, under 10 active; AID 1025;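 active = activation factor of at least 2 at 5 µM in the primary screen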;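 also: 0 = wells with 2.5 mM tranylcypromine and 1 = vehicle-only wells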
Active calls of the source: *; · = no result given. Rows were chosen to be rich in hits. Some 32% of all compounds tested hit in one or more screens of this group. Rule as the data show it, unless noted: active = inhibition above about 30%; inactive = the rest.

SMILES	CYP2C19 inhib	CYP2C9 act	PostGolgi ctrl	CYP2C9 inh	PostGolgi yeast	CYP2C19 activ
Cc1ccccc1OCc1nnc(SCC(=O)Nc2ccc3c(c2)OCO3)n1C	76*	1.6	3	-56	2	0.2
O=C(O)CONC(=O)c1cc(OCC(F)(F)F)ccc1OCC(F)(F)F	-1	1	-5	-3	3	1
O=C(COC(=O)[C@@H]1CCCN1C(=O)c1cccs1)NCCc1ccccc1	60*	0.8	0	19	2	0.4
O=C(Nc1ccc(Cl)cc1C(=O)NCc1cccnc1)c1ccco1	23	0.4	15	58*	16	0.8
NS(=O)(=O)c1ccc(N2N=C(c3ccc(Br)cc3)CC2c2ccc(F)cc2)cc1 (stereo not given)	16	0.7	86*	28	16	0.8
Cc1ccc(Nc2nc(CSc3nnc(-c4cccs4)o3)cs2)cc1	4	0.9	9	12	2	1
CCCOc1ccccc1N/C(=N/c1nc(C)cc(C)n1)NC(=O)COc1ccc(OC)cc1	90*	0.1	7	92*	40*	0.1
O=C(CCCOc1ccc(Cl)cc1Cl)N1CCN(c2ccccn2)CC1	76*	0.6	52*	43	-8	0.2
COC(=O)c1c(NC(C)=O)sc(Cc2ccccc2)c1C	30	0.8	26	22	-3	0.7
CCOC(=O)C1CCN(C(=O)Cc2cccs2)CC1	59*	1.1	36*	-8	-4	0.4
CC(C)NC(=O)C1CCN(C(=O)N(C)C)CC1	-10	1	9	-4	0	1.1
CC(C)CCNC(=O)CN(C)S(=O)(=O)c1cccc2nsnc12	25	0.5	16	50*	-5	0.7
CSCCC(CO)NC(=O)OCc1ccccc1 (stereo not given)	44	1	-4	1	-14	0.6
Cc1cc[n+]2c3c(cccc13)CCC2	5	1	1	5	-6	1
O=S(=O)(Nc1cc(Cl)ccc1N1CCCCC1)c1cccs1	82*	0.5	25	53*	-7	0.2
Cc1ccc(N(Cc2ccc([N+](=O)[O-])cc2)C(=O)c2ccco2)cc1	25	0	35*	96*	12	0.7
O=C(Cc1ccc(S(=O)(=O)N2CCOCC2)s1)NCC1CCCCC1	-7	0.9	5	13	-5	1.1
O=C(Nc1ccc(Cl)cn1)c1ccccc1F	5	1	23	0	-1	1
